The source of these data is PubChem BioAssay AID2227 (Johns Hopkins Ion Channel Center, 2009).

The whole screen tested about 310,000 compounds, of which about 1,300 (0.42%) were called active.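 The calls were made as follows: active = B-score of calcium response area above 5 SD of library B-scores, with initial fluorescence ratio within 5 SD of library; inactive = the rest.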 The full list was thinned out, with actives kept by preference.

Short transient receptor potential channel 4 (Mus musculus), sequence (Q9QUQ5 whole entry, looked up): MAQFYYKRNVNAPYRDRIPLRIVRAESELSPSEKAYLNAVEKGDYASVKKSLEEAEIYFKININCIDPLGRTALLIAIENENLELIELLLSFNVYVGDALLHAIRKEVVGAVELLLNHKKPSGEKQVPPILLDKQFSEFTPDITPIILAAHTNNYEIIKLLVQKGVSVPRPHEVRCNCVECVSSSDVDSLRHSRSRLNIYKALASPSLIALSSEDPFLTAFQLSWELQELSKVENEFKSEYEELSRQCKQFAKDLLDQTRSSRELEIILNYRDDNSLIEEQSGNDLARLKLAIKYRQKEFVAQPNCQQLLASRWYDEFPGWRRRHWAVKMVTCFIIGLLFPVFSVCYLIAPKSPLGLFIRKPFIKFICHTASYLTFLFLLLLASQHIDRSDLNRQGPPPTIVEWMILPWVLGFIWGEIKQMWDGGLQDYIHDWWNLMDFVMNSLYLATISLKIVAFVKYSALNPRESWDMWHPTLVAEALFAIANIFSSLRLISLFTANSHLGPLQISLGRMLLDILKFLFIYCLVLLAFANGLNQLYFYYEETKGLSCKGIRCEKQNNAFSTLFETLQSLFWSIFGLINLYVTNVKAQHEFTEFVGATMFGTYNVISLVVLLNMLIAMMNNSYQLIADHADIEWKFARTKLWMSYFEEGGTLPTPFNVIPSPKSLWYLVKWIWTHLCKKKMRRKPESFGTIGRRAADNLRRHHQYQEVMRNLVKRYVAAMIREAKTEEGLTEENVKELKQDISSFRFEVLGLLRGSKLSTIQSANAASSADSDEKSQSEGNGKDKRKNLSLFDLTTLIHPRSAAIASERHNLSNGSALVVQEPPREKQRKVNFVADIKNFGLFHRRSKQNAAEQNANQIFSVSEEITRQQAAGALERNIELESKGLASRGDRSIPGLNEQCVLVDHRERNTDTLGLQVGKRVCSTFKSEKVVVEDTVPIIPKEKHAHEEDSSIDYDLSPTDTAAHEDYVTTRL

This test addresses Short transient receptor potential channel 4 (Mus musculus) (UniProt Q9QUQ5). Nature of the test: positive allosteric modulators of TRPC4, primary screen, cell-based, mouse TRPC4beta, HEK293 mu-opioid, Fluo-4 calcium (AID 2227).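 As to B-score: B-score of integrated fluorescence ratio over time as area under calcium response.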 The following applies: DAMGO EC20, Fluo-4 Ca2+ flux, at 10 µM; hits give high values. Background: Calcium flux is commonly read through the fluorescence of an indicator in the cells.
As to `COc1ccccc1NC(=O)c1cc(Cl)nc2ccccc12`, the B-score entry was “inactive”.
For the compound `CC(OC(=O)CCCc1c[nH]c2ccccc12)C(=O)Nc1ccc(S(N)(=O)=O)cc1` (stereo unspecified), the B-score result is “inactive”.
Turning to `NC(N)=N/N=C/c1ccc(Cl)c([N+](=O)[O-])c1`, the B-score was 16 (active).
With `CC(C)c1c(C(=O)N/N=C/c2ccc(-c3ccccc3)cc2)nnn1-c1nonc1N` the entry was “inactive”.
With `COc1ccc(CSc2nnnn2-c2ccc(C(=O)O)cc2)cc1` the entry was “inactive”.
Next, `COc1cc2c(C(=O)N3CCN(C)CC3)c(CSc3ccccc3)n(C)c2cc1Br`: 18 (active).
With `COc1cc(S(=O)(=O)Nc2ncn[nH]2)ccc1Cl`, the B-score result is “inactive”.
Next, `Cc1ccc(S(=O)(=O)N2CCN(C(=O)Cc3sc(C)nc3-c3ccc(F)cc3)CC2)c(C)c1`: “inactive”.
As to `C=CCNC(=O)CC12CC3CC(C1)CC(CC(=O)NCC=C)(C3)C2`, the B-score entry is “inactive”.
Regarding `CC(=O)C12CC(C)=C(C)CC1CC1C3CCC4=CC(=O)CCC4(C)C3CCC12C` (stereo unspecified), the B-score was 11 (active).
For the compound `CC1=C(C(=O)OCC2CCCCC2)C(c2ccc(F)cc2)NC(=O)N1` (stereo unspecified), the B-score result is “inactive”.
Consider `O=C1C(=O)N(CCN2CCOCC2)C(c2cccc(Cl)c2)/C1=C(/O)c1ccc2c(c1)OCO2` (stereo unspecified), for which the B-score result is “inactive”.
With `COc1ccc(OCCn2ccnc2C)cc1` the entry was “inactive”; with `CCOc1ccc(-c2nc(N)ncc2-c2ccccc2OC)c(O)c1`, “inactive”.
On to `CC(Sc1nn(-c2ccc(Cl)cc2)c(=S)s1)C(=O)NCC1CCCO1` (stereo unspecified), for which the B-score result is “inactive”.
Consider `COc1ccc(OC)c(S(=O)(=O)N2CCCC(C(=O)NCCc3ccccc3)C2)c1` (stereo unspecified), for which the B-score result is “inactive”.
Consider `COc1nnc(-c2ccc(C)c(S(=O)(=O)N(C)C)c2)c2ccccc12`, for which the B-score entry is “inactive”.
On to `O=C(CN1CCN(S(=O)(=O)c2ccc(F)cc2)CC1)Nc1ccccc1F`, for which the B-score entry was “inactive”.
Regarding `COc1ccccc1NS(=O)(=O)c1ccc(C(=O)N2CCN(c3ccccc3O)CC2)cc1`, the B-score entry is “inactive”.
For the compound `Cc1ccc(NC(=O)Cc2nnc(SCC(=O)Nc3nncs3)n2C)cc1`, the B-score result was “inactive”.
With `O=S(=O)(c1ccc(Br)cc1)c1nc(-c2ccccc2)oc1N1CCOCC1`, the B-score is 11 (active).
Take `c1ccc(Cc2ccc(OCCn3ccnc3)cc2)cc1`: the B-score entry was “inactive”.
Turning to `COc1ccccc1CNS(=O)(=O)CC12CCC(CC1=O)C2(C)C` (stereo unspecified), the B-score result is “inactive”.
For `CC(=O)Nc1ccc(S(=O)(=O)N2CCN(CCCOc3cc(C)ccc3C)CC2)cc1`, the B-score is 32 (active).
On to `CN(N)c1nc(N2CCCC2)nc(N2CCCC2)n1`, for which the B-score result is “inactive”.
Next, `O=C(/C=C/c1ccc(OCc2c(F)cccc2Cl)cc1)N1CCOCC1`: “inactive”; `C=C(C)COc1ccc(-c2ncncc2-c2ccc(OC)cc2)c(O)c1`: “inactive”.
Turning to `CCOc1ccc(N2C(=O)/C(=C/c3ccc(C)o3)N(C)C2=S)cc1`, the B-score entry was “inactive”.
Turning to `CC(=O)N1c2ccc(S(=O)(=O)N3CCC(C(=O)N4CCN(c5ccccc5)CC4)CC3)cc2CC1C` (stereo unspecified), the B-score entry is “inactive”.
`C[C@]12C=CC(=O)C=C1CC[C@@H]1[C@@H]2C(=O)C[C@@]2(C)[C@H]1CC[C@]2(O)C(=O)CO`: the B-score entry is “inactive”.
`Cc1[nH]n(-c2ccccc2)c(=O)c1N=Nc1ccccc1C(=O)N1CCCCC1`: the B-score result is “inactive”.
In the case of `Cc1ccc(Cl)cc1N1CCN(C(=O)c2cccc3c(=O)c(C)c(-c4ccccc4)oc23)CC1`, the B-score is 24 (active).
With `COCCCNC(=O)/C=C/c1ccc(OCc2c(F)cccc2Cl)cc1`, the B-score entry is “inactive”.
Regarding `CN1CCN(CCCCOc2cccc3ccccc23)CC1`, the B-score result was “inactive”.
As for `COc1cc(CCC(=O)Nc2ccncc2Cl)cc(OC)c1OC`, the B-score result was “inactive”.
On to `CCn1cc(C(=O)N2CCN(Cc3ccc4c(c3)OCO4)CC2)c2cc(OC)c(OC)cc2c1=O`, for which the B-score entry is “inactive”.
Take `CCOC(=O)N1CCN(CCC(=O)Nc2ccccc2)CC1`: the B-score entry was “inactive”.
Next, `COCCCNC(=S)NC(=O)c1ccccc1`: “inactive”; `Cc1ccc(/C=N/NC(=S)NC2CCCCC2)o1`: 35 (active).
`N#Cc1cccc(OC(=O)c2ccc3c(=O)n4c(nc3c2)CCC4)c1`: the B-score entry was “inactive”.
As to `Cc1cc(Nc2cccc(F)c2)n2ncnc2n1`, the B-score result is “inactive”.
Next, `C/C(=N\NC(=S)NC1CCCCC1)c1ccc(C)o1`: “inactive”; `O=C(CN1CCN(c2ccccn2)CC1)N1CCc2ccccc21`: “inactive”.
On to `CCc1ccc2c(c1)C1(NN=C(c3ccccc3)S1)C(=O)N2` (stereo unspecified), for which the B-score was 11 (active).
Turning to `CCCCOc1ccc(CSC(=N)N)cc1[N+](=O)[O-]`, the B-score was 21 (active).
Regarding `COc1ccccc1C(=O)Nc1ccnn1C1CCN(Cc2cnn(C)c2)CC1`, the B-score result was “inactive”.
Consider `COc1ccc(C)cc1NC(=S)N1CCOCC1`, for which the B-score result is “inactive”.
For `C#CCCCc1nc2ccccc2c(=O)n1N`, the B-score entry was “inactive”.
As to `O=C(c1ccc(Cl)s1)N(Cc1nnc(-c2ccccc2Cl)o1)C1CC1`, the B-score entry is “inactive”.
As to `COc1cc(NS(=O)(=O)c2ccc(NC(=S)NC(=O)c3ccccc3)cc2)nc(OC)n1`, the B-score result is “inactive”.
Regarding `O=c1cc(N2CCCCC2)c(-c2ccccc2)nn1Cc1cccc(F)c1`, the B-score entry was “inactive”.
Consider `O=S(=O)(Nc1cccc(-n2cnnn2)c1)c1cnc(Cl)c(Cl)c1`, for which the B-score entry was “inactive”.
On to `CCCCn1c(=S)[nH]c2ccccc2c1=O`, for which the B-score result was “inactive”.
Regarding `Cc1cccc(NC(=O)c2cc([N+](=O)[O-])ccc2N2CCN(C)CC2)c1`, the B-score is 21 (active).
As to `CCCCn1c(N)c(N(CC(C)C)C(=O)c2cccc(S(=O)(=O)N3CC(C)OC(C)C3)c2)c(=O)[nH]c1=O` (stereo unspecified), the B-score entry was “inactive”.
Regarding `CC[C@@H](C)[C@H](NC(=O)CCc1c(C)c2cc3c4c(oc3c(C)c2oc1=O)CCCC4)C(=O)O`, the B-score entry is “inactive”.
As for `COC(C[C@H](O)CC(=O)COCc1ccccc1)OC`, the B-score entry is “inactive”.
Turning to `Cc1ccc(CN2CCN(/N=C/c3ccco3)CC2)c(C)c1`, the B-score entry is “inactive”.
With `CCN1CCN(c2c(Cl)cccc2NC(=O)c2ccc(Br)o2)CC1`, the B-score is 11 (active).
With `Cc1cccn2c(=O)c(/C=C(\C#N)C(N)=O)c(N3CCCCCC3)nc12`, the B-score was 12 (active).
For the compound `CCOC(=O)C1=C(c2ccc(OC)cc2)C(=O)c2ccccc2C1=O`, the B-score result is “inactive”.
